Counter-ions that a name gives are not always drawn.
Legend:
Assay in all cases: thermal shift delta Tm vs DMSO control; higher = stronger stabilization (binding)
Conditions in all cases: 12.5 µM; protein concentration 2 µM
LOC_OS04G57630-cb004 = system: LOC_OS04G57630-cb004
Method in brief: (§1)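 The melting temperature shift given here is a triplicate mean, measured against protein that received only DMSO. Melting temperatures came from Boltzmann fits of differential scanning fluorimetry data on E. coli-expressed, purified rice kinase domain constructs. Each 19.5 μl well contained 2 μM kinase, 100 mM potassium phosphate pH 7.5, 150 mM NaCl, 10% glycerol, 5 × SYPRO Orange and compound in DMSO. Plates were scanned from 25°C to 95°C at 0.05°C/s.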

LOC_OS05G07850-cb002 = system: LOC_OS05G07850-cb002
Method in brief: as §1

LOC_OS05G16824-cb004 = system: LOC_OS05G16824-cb004
Method in brief: as §1

LOC_OS05G28520-cb001 = system: LOC_OS05G28520-cb001
Method in brief: as §1

LOC_OS05G30820-cb001 = system: LOC_OS05G30820-cb001
Method in brief: as §1

LOC_OS05G43570-cb004 = system: LOC_OS05G43570-cb004
Method in brief: as §1

LOC_OS06G16330-cb003 = system: LOC_OS06G16330-cb003
Method in brief: as §1

LOC_OS06G22820-cb001 = system: T1, LOC_OS06G22820-cb001
T1 sequence (whole entry): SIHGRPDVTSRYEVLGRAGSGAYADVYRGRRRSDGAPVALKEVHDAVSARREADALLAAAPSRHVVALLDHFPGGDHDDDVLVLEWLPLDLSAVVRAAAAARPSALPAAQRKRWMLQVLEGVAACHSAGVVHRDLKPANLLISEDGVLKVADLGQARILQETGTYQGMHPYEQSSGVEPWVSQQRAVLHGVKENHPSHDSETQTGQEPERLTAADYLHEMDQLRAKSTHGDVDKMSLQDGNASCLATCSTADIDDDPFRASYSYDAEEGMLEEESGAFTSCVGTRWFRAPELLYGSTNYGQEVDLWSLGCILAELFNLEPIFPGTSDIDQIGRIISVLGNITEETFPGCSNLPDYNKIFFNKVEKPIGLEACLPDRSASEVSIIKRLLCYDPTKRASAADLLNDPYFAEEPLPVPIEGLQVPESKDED
Method in brief: as §1

LOC_OS07G06570-cb004 = system: LOC_OS07G06570-cb004
Method in brief: as §1

LOC_OS07G07230-cb001 = system: LOC_OS07G07230-cb001
Method in brief: as §1

Sequence of LOC_OS06G16330-cb003 (as listed by the source): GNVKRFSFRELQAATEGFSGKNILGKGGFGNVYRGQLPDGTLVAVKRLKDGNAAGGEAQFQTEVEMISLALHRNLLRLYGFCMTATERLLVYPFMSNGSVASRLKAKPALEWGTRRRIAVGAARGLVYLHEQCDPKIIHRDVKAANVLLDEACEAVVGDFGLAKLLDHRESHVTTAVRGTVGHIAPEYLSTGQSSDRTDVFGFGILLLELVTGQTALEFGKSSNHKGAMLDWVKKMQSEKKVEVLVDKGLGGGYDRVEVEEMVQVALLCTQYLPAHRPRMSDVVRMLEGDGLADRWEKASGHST

Row | Structure (SMILES) | thermal shift delta Tm (LOC_OS04G57630-cb004) | thermal shift delta Tm (LOC_OS05G07850-cb002) | thermal shift delta Tm (LOC_OS05G16824-cb004) | thermal shift delta Tm (LOC_OS05G28520-cb001) | thermal shift delta Tm (LOC_OS05G30820-cb001) | thermal shift delta Tm (LOC_OS05G43570-cb004) | thermal shift delta Tm (LOC_OS06G16330-cb003) | thermal shift delta Tm (LOC_OS06G22820-cb001) | thermal shift delta Tm (LOC_OS07G06570-cb004) | thermal shift delta Tm (LOC_OS07G07230-cb001)
1 | O=C(Nc1ccc(-c2ccnc(Nc3ccc(N4CCOCC4)cc3)n2)cc1)C1CCCN1 (stereo not given) | 0.39 °C | 8.89 °C | -1.75 °C | 0.58 °C | 0.48 °C | 0.34 °C | 2.94 °C | 0.34 °C | 1.36 °C | 0.39 °C
2 | CN1CCN(c2ccc(OC(F)(F)F)c(Nc3ncc4c(n3)-c3c(c(C(N)=O)nn3CCO)CC4)c2)CC1 | 2.32 °C | 0.85 °C | -0.84 °C | 0.63 °C | 0.48 °C | 0.54 °C | 0.46 °C | 0.49 °C | 1.36 °C | 0.02 °C
3 | CNC(=O)c1ccc(-c2cnc3ncc(Cc4ccc5ncccc5c4)n3n2)cc1F | 0.55 °C | 0.67 °C | -1.29 °C | 0.04 °C | 0.18 °C | 0.63 °C | -2.08 °C | 0.46 °C | 1.26 °C | 0.89 °C
4 | O=C(c1cccc(Cl)c1F)N1CCN(Cc2cccc(Nc3nccs3)n2)CC1 | 1.01 °C | 7.36 °C | 3.48 °C | 1.87 °C | 0.31 °C | -0.14 °C | 10.8 °C | 0.57 °C | 1.24 °C | 0 °C
5 | COc1cc2ncnc(Nc3ccc(Cl)cc3F)c2cc1OC | 0.21 °C | 10.1 °C | 2.13 °C | 0.86 °C | 0.51 °C | 0.29 °C | 4.29 °C | 0.69 °C | 1.37 °C | -0.11 °C
6 | CC(C)(CCCCCC(O)CCCCCC(C)(C)C(=O)O)C(=O)O | 0.04 °C | 0.87 °C | 0.14 °C | 0.47 °C | 0.38 °C | 0.54 °C | -0.14 °C | 0.48 °C | 0.64 °C | -0.4 °C
7 | CNS(=O)(=O)Nc1nccc(Cc2c(C)c3ccc(Oc4ncccn4)cc3oc2=O)c1F | 0.3 °C | 0.16 °C | -1.72 °C | 0.32 °C | 0.47 °C | 0.49 °C | 0.47 °C | 0.62 °C | 1.63 °C | 0.51 °C
8 | CC(C)n1nc(-c2cc3cc(O)ccc3[nH]2)c2c(N)ncnc21 [Torkinib (PP242)] | 0.41 °C | 5.09 °C | -3.24 °C | 0.21 °C | 0.67 °C | 0.33 °C | 1.93 °C | 0.42 °C | 0.62 °C | 0.14 °C
9 | CC(C)(O)CC(=O)NCCn1ccc2ncnc(Nc3ccc(Oc4cccc(C(F)(F)F)c4)c(Cl)c3)c21 | 1.06 °C | 0.82 °C | 2.1 °C | -0.31 °C | 0.35 °C | 1.03 °C | 0.72 °C | 1.33 °C | 0.78 °C | -1.32 °C
10 | CC(C)c1c2cc(-c3ccnc(NC4CCC(NC5CCOCC5)CC4)n3)ccc2nn1C (stereo not given) | 1.43 °C | 6.4 °C | -6.14 °C | 0.56 °C | 0.45 °C | 0.57 °C | 3.01 °C | 0.19 °C | 1.62 °C | 0.55 °C
11 | Cc1ccc(NC(=O)c2ccc(CN3CCN(C)CC3)cc2)cc1Nc1nccc(-c2cccnc2)n1 [Imatinib Mesylate (STI571)] | 0.35 °C | 2.65 °C | 0.21 °C | 0.58 °C | 0.32 °C | 0.49 °C | 0.2 °C | 0.68 °C | 1.07 °C | 0.85 °C
12 | C=CC(=O)Nc1cccc(Nc2nc(Nc3ccc(NC4CN(CCF)C4)cc3OC)ncc2C(F)(F)F)c1 | 0.41 °C | 6.71 °C | 1.25 °C | 0.72 °C | 0.43 °C | 0.24 °C | -0.88 °C | 0.16 °C | 1.07 °C | 0.62 °C
13 | COc1cc(Nc2ncc(F)c(Nc3ccc4c(n3)NC(=O)C(C)(C)O4)n2)cc(OC)c1OC | 1.55 °C | 13.2 °C | 12.2 °C | 0.56 °C | 1.19 °C | 0.37 °C | 12.2 °C | 0.02 °C | 0.43 °C | 0.41 °C
14 | O=c1cc(N2CCOCC2)oc2c(-c3ccc4c(c3)OCCO4)csc12 | 0.03 °C | 6 °C | 1.81 °C | -0.12 °C | 0.24 °C | 0.13 °C | 0.18 °C | 0.4 °C | 1.45 °C | 0.63 °C

Reference: the supplement of paper PMC9694430
